Laboratory results published in PubChem BioAssay (NCI).
Compounds without any hit were thinned out: in the full panel of roughly 83,000, 20% have a hit.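 Percent growth is the endpoint: 0 to 100 indicates growth inhibition (40 means 60% inhibition), 0 means no net growth, and negative values indicate cell death.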 Unmarked numbers belong to inactive results. The source made the active and inactive calls. The calls were made as follows: active = growth percent below 10; inactive = the rest.

What was measured:
Assay in all cases: NCI-60 one-dose screen, 48 h (100 = growth as untreated, 0 = no growth, -100 = all killed)
Details in all cases: 10 µM
NCI-H23 lung = test system: NCI-H23 lung
NCI-H226 lung = test system: NCI-H226 lung
NCI-H322M lung = test system: NCI-H322M lung
HOP-62 NSCLC = test system: HOP-62 NSCLC
NCI-H460 lung = test system: NCI-H460 lung
NCI-H522 lung = test system: NCI-H522 lung
A549/ATCC NSCLC = test system: A549/ATCC NSCLC
786-0 renal = test system: 786-0 renal
COLO 205 colon = test system: COLO 205 colon
DU-145 prostate = test system: DU-145 prostate
K-562 leukemia = test system: K-562 leukemia
MALME-3M melanoma = test system: MALME-3M melanoma
MDA-MB-231 breast = test system: MDA-MB-231 breast
RXF 393 renal = test system: RXF 393 renal
SF-295 CNS = test system: SF-295 CNS
SF-539 CNS = test system: SF-539 CNS
UACC-257 melanoma = test system: UACC-257 melanoma
M14 melanoma = test system: M14 melanoma
HCT-15 colon = test system: HCT-15 colon
SF-268 CNS = test system: SF-268 CNS

Structure (SMILES) | growth (NCI-H23 lung) | growth (NCI-H226 lung) | growth (NCI-H322M lung) | growth (HOP-62 NSCLC) | growth (NCI-H460 lung) | growth (NCI-H522 lung) | growth (A549/ATCC NSCLC) | growth (786-0 renal) | growth (COLO 205 colon) | growth (DU-145 prostate) | growth (K-562 leukemia) | growth (MALME-3M melanoma) | growth (MDA-MB-231 breast) | growth (RXF 393 renal) | growth (SF-295 CNS) | growth (SF-539 CNS) | growth (UACC-257 melanoma) | growth (M14 melanoma) | growth (HCT-15 colon) | growth (SF-268 CNS)
Fc1ccc(-c2nnc(-c3c(-c4ccc(F)cc4)nc4ccccn34)o2)cc1 | 69% | 84.2% | 105% | 78.5% | 70% | 25.9% | 72.4% | 88.2% | 79.5% | 92.1% | 87.2% | 120% | 78.9% | 85.9% | 88.7% | -10.1% (active) | 85.1% | 116% | 98.5% | 
CC12O[C@H](C[C@@H](O)[C@H]1O)n1c3ccccc3c3c4c(c5c6ccccc6n2c5c31)C(=O)N(CCCN)C4=O | 28.9% | 27.4% | 56.3% | 25.3% | 10.4% | -2.33% (active) | 31.5% | 53.9% | 12.9% | 60.8% | 15.5% | 33.4% | 41.1% | 26.4% | 51% | 39.1% |  | 37.1% | 96.4% | 36.5%
COc1cc(-c2nnc(-c3c(-c4ccc(F)cc4)nc4ccccn34)o2)cc(OC)c1OC | 80.8% | 53.7% | 91.8% | 62.9% | 52.5% | 4.71% (active) | 70.7% | 64.7% | 107% | 77% | 98.8% | 105% | 64.6% | 66.9% | 74.6% | 26.4% | 92.1% | 104% | 90.6% | 
Cc1cc(N(CCCNc2ccnc3cc(Cl)ccc23)Cc2cccs2)nc(Cl)n1 | 25.3% | 52.5% | 72.9% | 41.1% | 35.3% | 35.6% | 51.9% | 48.2% | -37.9% (active) | 50.2% | 0.837% (active) | 37.9% | 46.6% | 46.2% | 36% | 56.3% |  | 22.9% | 24.3% | 61.9%
COc1cc(Cl)cc(-c2nn(-c3cccc(NC(=O)Nc4ccc(Cl)c(C(F)(F)F)c4)c3)cc2-c2ccncc2)c1 | 0.301% (active) | -2.82% (active) | 18.7% | 13.5% | 2.76% (active) | -10.4% (active) | 5.2% (active) | -4.76% (active) | -48.3% (active) | 15.2% | 8.93% (active) | -19.8% (active) | -30.8% (active) | -29.9% (active) | -7.48% (active) | -1.17% (active) | -25.9% (active) | 3.99% (active) | 7.28% (active) | 22.9%
Clc1ccc(Nc2ccnc(NCCCNc3ccnc4cc(Cl)ccc34)n2)cc1 | 45.6% | 93.7% | -16.7% (active) | 19.6% | -28.8% (active) | -76% (active) | -65.1% (active) | -98.9% (active) | -91.1% (active) | 9.74% (active) | -56.9% (active) | -81% (active) | -86% (active) | -89.3% (active) | -81.1% (active) | -96.8% (active) |  | -80% (active) | -60.6% (active) | -75.8% (active)
Cc1cc(Nc2ccc(Cl)cc2)nc(NCCCNc2ccnc3cc(Cl)ccc23)n1 | 51.2% | 102% | -0.971% (active) | -22.6% (active) | -44.9% (active) | -78.8% (active) | -55.2% (active) | -98.7% (active) | -91.1% (active) | 1.28% (active) | -53.8% (active) | -82.2% (active) | -88.2% (active) | -91.9% (active) | -68.2% (active) | -100% (active) |  | -87.5% (active) | -54.3% (active) | -66.5% (active)
COc1ccc(Nc2ccnc(NCCNc3ccnc4cc(Cl)ccc34)n2)cc1 | 48.8% | 49.7% | 64.7% | 74.6% | 47.4% | 43.9% | 47% | 59.4% | 38.8% | 61.4% | 3.54% (active) | -1.18% (active) | 37.3% | 55.7% | 46.1% | -14.4% (active) |  | -16.6% (active) | 36.8% | 54.5%
Cc1ccc(C(=O)Nc2cccc(F)c2)cc1NC(=O)C1(c2ncnc3[nH]ccc23)CC1 | 68.2% | 67.4% | 116% | 67.4% | 96.2% | 61% | 82.4% | 110% | 59.1% | 106% | 6.39% (active) | 35% | 54.8% | 91.5% | 89.3% | 73% |  | 60% | 88.8% | 95.2%
O=C(Nc1cccc(Br)c1)c1cc(=O)[nH]c2ccccc12 | 103% | 82.9% | 94.2% | 64.3% | 105% | 86.7% | 94.1% | 103% | 85.1% | 110% | 55.8% | 101% | 93.6% | 77.4% | 112% | 92% |  | 104% | 92.4% | 94.8%
Cc1ccc(Nc2cc(C)nc(NCCCNc3ccnc4cc(Cl)ccc34)n2)cc1 | 17.6% | 48.5% | -31.8% (active) | -12.4% (active) | -45.4% (active) | -83.5% (active) | -69.3% (active) | -100% (active) | -88.2% (active) | -17.8% (active) | -55% (active) | -80.5% (active) | -92.4% (active) | -92.1% (active) | -85.6% (active) | -96.9% (active) |  | -86% (active) | -71.7% (active) | -85% (active)
CC12O[C@H](C[C@@H](OC(=O)c3ccccc3)[C@H]1O)n1c3ccccc3c3c4c(c5c6ccccc6n2c5c31)C(=O)NC4=O | 56.9% | 32.3% | 83.1% | 33.4% | 79.6% | 66.7% | 50.9% | 78.7% | 46.8% | 58.2% | 71% | 46.4% | 53.3% | 15.6% | 45.8% | 86.6% |  | 44.4% | 77.7% | 61.4%
CN(C)CCNC(=O)c1cccn2c(=O)c3cc4ccccc4cc3nc12 | -3.24% (active) | -16% (active) | 3.8% (active) | -26.8% (active) | -31.7% (active) | -88.5% (active) | -27.1% (active) | -31.3% (active) | -15.2% (active) | -3.1% (active) | 4.58% (active) | -45.2% (active) | 22% | -89.5% (active) | -19.7% (active) | 1.59% (active) |  | -63.7% (active) | 12.7% | -14.9% (active)
COc1cc(Nc2ccnc(NCCNc3ccnc4cc(Cl)ccc34)n2)cc(OC)c1 | 38.2% | 55.5% | 46.5% | 79.2% | 27.8% | 17.7% | 42.9% | 35.4% | 2.21% (active) | 63.9% | 2.17% (active) | -68.3% (active) | 27.1% | 46.2% | 39.9% | -65.9% (active) |  | -79.9% (active) | 28.8% | 50.5%
O=C(Nc1nc2ccc(F)cc2s1)c1cc(-c2ccc(F)cc2)n2nc(-c3ccccc3)cc2n1 | 79.7% | 105% | 111% | 64.1% | 59.5% | 98.9% | 92.1% | 101% | 96.4% | 87% | 99.9% | -1.39% (active) | 83.5% | 104% | 94.8% | 93.6% | 59.2% | 81% | 90.8% | 
CC(C)=CCc1cc(O)cc2c1OC(C=C(C)C)C1=C2C(=O)C2=C(C1=O)S(=O)(=O)CCN2 (stereo not given) | 28.6% | 59.8% | 5.2% (active) | 35% | 31.4% | 7.19% (active) | 70.1% | 80% | 43.4% | 56.4% | 5.77% (active) | -64.7% (active) | 17.5% | 73.3% | 85.5% | -19.2% (active) |  | 27.6% | 58% | 2.3% (active)
